This passage reports Potency and outcome results from PubChem BioAssay (Tox21).

Assay [1] is described as follows: A CellTox Green Cytotoxicity Assay to monitor cytotoxicity in HepG2 cells - 8 hour (AID 1224890). Note: nearly all actives have a fitted effect of over 45% in size. Put shortly:
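Fluorescent DNA-binding dye, 600 HepG2 cells/well, 5 h preincubation then compound in DMSO; same plates read at 0–40 h, 37 C.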

The nature of assay [2]: qHTS assay to identify small molecule antagonists of the androgen receptor (AR) signaling pathway using the MDA cell line in the presence of 0.5 nM R1881 - cell viability counter screen (AID 1259242). Note: nearly all actives have a fitted effect of over 45% in size. Put shortly: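 Human breast carcinoma MDA-kb2 cells, cultured without CO2, receive compounds alongside 0.5 nM (final) R1881 agonist. After 16 hr at 37C, viability is taken as live-cell protease signal.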
A general note: Quantitative high-throughput screening tests each substance at several concentrations.

In assay [3] the target is Estrogen receptor (Homo sapiens) (UniProt P03372). Briefly: qHTS assay to identify small molecule antagonists of the estrogen receptor alpha (ER-alpha) signaling pathway using the BG1 cell line in the presence of 0.1 nM 17-beta-estradiol (AID 1259244). Note: nearly all actives have a fitted effect of over 50% in size. Put shortly: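 Seeding of stripped-serum-adapted VM7Luc4E2 cells, 24 h attachment, compound transfer, then 0.1 nM final 17beta-estradiol; after 22 h incubation, ONE-Glo reagent and luminescence reading.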
Chain of Estrogen receptor (Homo sapiens) (P03372 whole entry, looked up): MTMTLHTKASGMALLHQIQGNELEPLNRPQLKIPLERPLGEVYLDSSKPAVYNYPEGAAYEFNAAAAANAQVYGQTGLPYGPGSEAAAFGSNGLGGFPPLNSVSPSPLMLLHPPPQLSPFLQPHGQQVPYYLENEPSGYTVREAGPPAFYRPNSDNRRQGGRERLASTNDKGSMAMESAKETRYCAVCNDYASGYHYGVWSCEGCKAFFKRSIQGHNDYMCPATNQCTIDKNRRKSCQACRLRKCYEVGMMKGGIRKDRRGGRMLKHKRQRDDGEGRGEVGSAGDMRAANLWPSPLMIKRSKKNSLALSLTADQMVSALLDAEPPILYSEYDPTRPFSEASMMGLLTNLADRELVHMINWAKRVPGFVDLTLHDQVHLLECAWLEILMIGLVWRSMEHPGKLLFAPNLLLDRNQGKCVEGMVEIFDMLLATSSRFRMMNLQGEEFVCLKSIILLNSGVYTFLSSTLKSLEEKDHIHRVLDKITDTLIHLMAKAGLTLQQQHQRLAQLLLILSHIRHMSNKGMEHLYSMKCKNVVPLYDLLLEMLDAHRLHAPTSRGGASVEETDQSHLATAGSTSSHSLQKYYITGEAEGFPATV

Assay [4] is described as follows: qHTS assay to identify small molecule HDAC inhibitors (AID 1259364).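 Note: wild-type HCT-116 cells with endogenous class I/II HDAC activity; top concentration of the series differs between compounds; nearly all actives have a fitted effect of over 45% in size.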 Put shortly:
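After a 2 hr compound incubation (37C, 5% CO2), HCT-116 cells seeded at 1,500/well the day before received HDAC-Glo reagent; signal read as luminescence after 30 min at room temperature.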

Assay [5] in a line: qHTS assay to identify small molecule HDAC inhibitors - cell viability counter screen (AID 1259365). Note: series mostly up to about 92 µM; nearly all actives have a fitted effect of over 50% in size. In a few lines: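 Wild-type HCT-116 cells, 1,500/well, cultured overnight, then compound-treated 2 h at 37 C. Viability measured as ATP luminescence with CellTiter-Glo after 30 min at room temperature.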
The nature of assay [6]: qHTS assay to identify small molecule agonists of the sonic hedgehog signaling (Shh) pathway - cell viability counter screen (AID 1259366). Note: nearly all actives have a fitted effect of over 50% in size. In a few lines: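 NIH/3T3-derived Gli1-Luc reporter cells, 2,000 per well, received compound after 4 h and were treated about 23 h at 37C. Viability measured in the same wells by CellTiter-Fluor fluorescence after 1 h.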
The nature of assay [7]: qHTS assay to identify small molecule antagonists of the sonic hedgehog signaling (Shh) pathway - cell viability counter screen (AID 1259367). Note: nearly all actives have a fitted effect of over 55% in size. In a few lines: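 Conditioned medium drove Shh signaling in 3T3 Gli1-Luc cells exposed to compounds at 37C and 5% CO2. Viability was determined from CellTiter-Fluor fluorescence, with reagent incubated 1 hr after 23 hr of treatment.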

The nature of assay [8]: qHTS assay to identify small molecule agonists of the sonic hedgehog signaling (Shh) pathway (AID 1259368; calls by dose curve;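 note: NIH/3T3-derived 3T3Gli1-Luc cells carrying a stable Gli1-driven firefly luciferase reporter; series mostly up to about 92 µM; nearly all actives have a fitted effect of over 15% in size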). In a few lines: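 Stable NIH/3T3 Gli1-Luc reporter clone; 24 hr cpd exposure after a 4 hr settling period; luminescence endpoint.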
A short description of assay [9]: qHTS assay to identify small molecule antagonists of the sonic hedgehog signaling (Shh) pathway (AID 1259369; calls by dose curve; note: nearly all actives have a fitted effect of over 45% in size). In a few lines:
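Gli1 transcriptional reporter (firefly Luc) in NIH/3T3 background, conditioned-medium activated. 24hr exposure, luminescence endpoint.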

Assay [10] deals with Estrogen receptor beta (Homo sapiens) (UniProt Q92731). Description: qHTS assay to identify small molecule agonists of the estrogen receptor beta (ER-beta) signaling pathway (AID 1259377; active = well fitted activation curve with a large enough effect in the signal ratio in the repeat runs, not every such curve was filed as active; the % refers to the signal ratio). In a few lines:
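ER-beta-UAS-bla HEK293T cells in medium with 2% charcoal-stripped FBS were exposed to compounds for 16 h at 37C. Beta-lactamase reporter activity was read as fluorescence after 2 h with LiveBLAzer B/G FRET substrate at room temperature.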

The target is the same in assay [11]. Briefly: qHTS assay to identify small molecule antagonists of the estrogen receptor beta (ER-beta) signaling pathway (AID 1259378; active = well fitted inhibition curve with a large enough effect in the signal ratio in the repeat runs, not every such curve was filed as active; the % refers to the signal ratio; note: potency is the fitted concentration of half-maximal effect). In a few lines: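 ER-beta-UAS-bla HEK293T (GripTite) cells in 2% charcoal-stripped FBS medium were preincubated 6 hr at 37C, dosed with compound, then stimulated with 1 nM E2 (final) for 16 hr; beta-lactamase reporter read by B/G FRET fluorescence after 2 hr substrate loading.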

Assay [12] is described as follows: qHTS assay to identify small molecule agonists of the androgen receptor (AR) signaling pathway in the presence of an antagonist - cell viability counter screen (AID 1259379).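 Note: MDA-kb2 human breast cancer cells carrying an MMTV luciferase reporter; series mostly up to about 92 µM; nearly all actives have a fitted effect of over 25% in size.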 Put shortly: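 Counter screen for cell viability run in parallel with the AR agonist-mode luciferase assay. MDA-kb2 cells were co-treated with nilutamide (3.0uM final) and compounds, then incubated 16 hr at 37C, and CellTiter-Fluor fluorescence was measured.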

Assay [13] can be described thus: qHTS assay to identify small molecule agonists of the estrogen receptor beta (ER-beta) signaling pathway - cell viability counter screen (AID 1259380). Note: nearly all actives have a fitted effect of over 30% in size. Note: potency is the fitted concentration of half-maximal effect. Put shortly: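 In this qHTS counter screen, HEK293T cells carrying an ER-beta/UAS beta-lactamase reporter, grown in 2% charcoal-stripped FBS, received compound for 16 hr; ATP-based CellTiter-Glo luminescence was then read after 30 min at room temperature.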

The target in assay [14] is Estrogen receptor (Homo sapiens) (UniProt P03372). Briefly: qHTS assay to identify small molecule agonists of the estrogen receptor alpha (ER-alpha) signaling pathway in the presence of an antagonist (AID 1259383; calls by dose curve; note: top concentration of the series differs between compounds; nearly all actives have a fitted effect of over 15% in size). In a few lines: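 ER-alpha agonism measured under antagonist challenge: 10.0nM ICI-182,780 (final) plus compound, 15 concentrations, 22hr, VM7Luc4E2 ERE-luciferase cells. Read by luminescence.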

A short description of assay [15]: qHTS assay to identify small molecule antagonists of the estrogen receptor beta (ER-beta) signaling pathway - cell viability counter screen (AID 1259382). Note: series mostly up to about 92 µM; nearly all actives have a fitted effect of over 55% in size. In a few lines: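 HEK293T ER-beta-UAS-bla, 2% charcoal-stripped FBS; compounds + 1nM E2 16 hr 37C; CellTiter-Glo luminescence, 30 min RT.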
Assay [16] can be described thus: qHTS assay to identify small molecule agonists or antagonists of the thyroid stimulating hormone receptor (TSHR) signaling pathway - wild type cell line counter screen (AID 1259384; calls by dose curve). In a few lines:
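Wild-type HEK293 cells were plated 18 h at 37 C/5% CO2, pin-dosed with compound plus Ro20-1724 medium, held 30 min at room temperature, then given cAMP-d2 and anti-cAMP-cryptate; fluorescence was read after 1 h. Fifteen concentrations, triplicate.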

Assay [17] deals with Androgen receptor (Homo sapiens) (UniProt P10275). Description: qHTS assay to identify small molecule antagonists of the androgen receptor (AR) signaling pathway using the MDA cell line in the presence of 0.5 nM R1881 (AID 1259243). Note: nearly all actives have a fitted effect of over 50% in size. Put shortly: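 Cells: MDA-kb2 (MMTV-luc). Stimulus: 0.5 nM R1881. Time: 16 hr, 37C, no CO2. Detection: ONE-Glo luminescence after 30 min at RT.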
Chain of Androgen receptor (Homo sapiens) (P10275 whole entry, looked up): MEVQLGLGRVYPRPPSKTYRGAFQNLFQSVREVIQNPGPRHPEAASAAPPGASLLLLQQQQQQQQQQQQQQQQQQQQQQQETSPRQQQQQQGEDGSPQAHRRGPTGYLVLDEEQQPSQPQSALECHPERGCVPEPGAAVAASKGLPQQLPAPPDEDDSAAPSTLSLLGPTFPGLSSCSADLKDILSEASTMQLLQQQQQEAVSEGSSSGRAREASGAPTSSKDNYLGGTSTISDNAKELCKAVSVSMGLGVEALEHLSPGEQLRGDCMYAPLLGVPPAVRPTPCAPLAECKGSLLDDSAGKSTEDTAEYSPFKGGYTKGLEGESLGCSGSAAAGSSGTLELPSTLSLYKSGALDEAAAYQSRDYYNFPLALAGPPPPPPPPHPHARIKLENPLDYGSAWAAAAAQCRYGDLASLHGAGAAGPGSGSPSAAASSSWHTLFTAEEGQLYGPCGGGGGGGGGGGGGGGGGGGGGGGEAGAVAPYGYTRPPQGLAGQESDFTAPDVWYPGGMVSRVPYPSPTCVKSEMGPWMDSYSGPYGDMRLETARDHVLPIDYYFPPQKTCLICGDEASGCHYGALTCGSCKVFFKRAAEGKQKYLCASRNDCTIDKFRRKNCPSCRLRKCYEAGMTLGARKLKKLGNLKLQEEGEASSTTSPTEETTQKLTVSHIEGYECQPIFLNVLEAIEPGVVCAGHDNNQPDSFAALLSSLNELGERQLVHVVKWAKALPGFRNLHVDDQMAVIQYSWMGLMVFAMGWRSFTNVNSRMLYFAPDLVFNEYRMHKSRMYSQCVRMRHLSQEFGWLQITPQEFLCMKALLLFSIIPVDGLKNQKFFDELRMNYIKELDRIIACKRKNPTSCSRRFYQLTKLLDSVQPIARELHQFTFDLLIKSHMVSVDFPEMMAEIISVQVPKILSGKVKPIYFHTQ

Assay [18] has the same target. Description: qHTS assay to identify small molecule agonists of the androgen receptor (AR) signaling pathway in the presence of an antagonist (AID 1259381; calls by dose curve; note: nearly all actives have a fitted effect of over 15% in size). In a few lines:
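AR antagonist background: nilutamide 3.0uM final. Cell line: MDA-kb2, MMTV-driven luciferase, responsive to both AR and GR. Exposure 16hr, 37C, no CO2; ONE-Glo luminescence.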

The nature of assay [19]: qHTS assay to identify small molecule phospholipidosis (PLD) inducers (AID 1259344; active = well fitted curve in the direction sought with a large enough effect; an effect the other way counts as inactive or inconclusive). In a few lines:
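After 4 h attachment on collagen I, HepG2 cells were dosed with compound alongside LipidTOX Red, kept 24 h at 37 C, fixed, and imaged for lamellar phospholipid pits.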

Unmarked numbers belong to inactive results. Results filed as inconclusive are left out. The source made the active and inactive calls. Unless noted, calls come from the whole dose curve; as a rule, active = well fitted curve in the direction sought with a large enough effect in the repeat runs; inconclusive = weak or mixed curves; inactive = no such curve, though single readings can be large; an effect the other way counts as inactive or inconclusive.

Chain of Estrogen receptor beta (Homo sapiens) (Q92731 whole entry, looked up): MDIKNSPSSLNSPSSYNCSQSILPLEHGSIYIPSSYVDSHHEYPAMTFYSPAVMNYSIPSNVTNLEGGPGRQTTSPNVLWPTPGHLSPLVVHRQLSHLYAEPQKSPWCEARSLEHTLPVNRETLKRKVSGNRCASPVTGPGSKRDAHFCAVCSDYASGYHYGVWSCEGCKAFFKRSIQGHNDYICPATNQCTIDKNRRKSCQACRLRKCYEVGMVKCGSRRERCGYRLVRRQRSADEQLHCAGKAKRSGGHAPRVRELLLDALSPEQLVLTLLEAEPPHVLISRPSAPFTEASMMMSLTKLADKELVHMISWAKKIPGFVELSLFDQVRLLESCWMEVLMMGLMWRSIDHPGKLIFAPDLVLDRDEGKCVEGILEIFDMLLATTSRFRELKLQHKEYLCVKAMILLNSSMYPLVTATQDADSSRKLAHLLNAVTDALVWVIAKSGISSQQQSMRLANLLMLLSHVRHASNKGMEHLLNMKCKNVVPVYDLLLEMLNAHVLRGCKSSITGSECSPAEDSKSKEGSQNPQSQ

For `CCCCCCCCOC(=O)CCCCCCCCC(=O)OCCCCCCCC`, the Potency result in assay [1], in assay [3], in assay [4], in assay [6], in assay [7] and in assay [8] was “inactive” throughout. The Potency result in assay [9], in assay [11], in [12], in assay [13] and in assay [14] was “inactive” throughout. In addition, the outcome in [2], in [5] and in assay [10] was inactive.

On to `CCCC1CCC(=O)O1` (stereo not drawn), for which the Potency result in assay [1], in assay [4], in [6], in [7], in assay [8] and in assay [9] was “inactive” in each case. Moreover, the Potency entry in assay [12] and in [13] was “inactive” in each case. The result in assay [2], in assay [5], in [15] and in assay [16] was inactive.

As to `OCCN1CCN(CCO)CC1`, the Potency result in assay [1], in assay [4], in assay [6], in assay [7], in [9] and in [11] was “inactive” each time. Also, the Potency entry in assay [12] and in [13] was “inactive” each time. For the same compound, the result in assay [2], in [5], in assay [15] and in assay [16] was inactive.

On to `NCCCN1CCN(CCCN)CC1`, for which the Potency result in assay [1], in assay [17], in assay [4], in [7], in [8] and in assay [9] was “inactive” each time. Moreover, the Potency entry in assay [12], in [13], in assay [18] and in [14] was “inactive” in each case. Further, the call in [5], in assay [15] and in assay [16] was inactive.

Consider `CCN1CC(CCN2CCOCC2)C(c2ccccc2)(c2ccccc2)C1=O` (stereo not drawn), for which the Potency entry in assay [1], in assay [4], in assay [8], in assay [11] and in assay [12] was “inactive” each time. Moreover, the result in [2], in assay [19], in [5], in assay [10], in assay [15] and in assay [16] was inactive.

For `FC(F)(F)c1ccccc1`, the Potency result in [1], in assay [3], in [4], in [6], in [7] and in [9] was “inactive” each time. The Potency result in [11], in [12], in assay [13] and in assay [14] was “inactive” each time. Further, the result in [2], in [5], in assay [10] and in [16] was inactive.

Regarding `CCC(=O)c1ccc2c(c1)N(CCCN(C)C)c1ccccc1S2`, the Potency result in assay [1], in assay [4], in [6], in assay [7], in [8] and in [9] was “inactive” in each case. Moreover, the Potency result in assay [18] is “inactive”. Besides, the result in assay [2], in assay [5] and in [10] was inactive. Also, the Potency in [11] is 26.6 µM (active); in assay [13], 29.8 µM (active).

On to `CC(C)C[C@H](NC(=O)OCC1c2ccccc2-c2ccccc21)C(=O)O`, for which the Potency entry in [1], in assay [4], in assay [6], in [7], in assay [8] and in assay [9] was “inactive” throughout. For the same compound, in assay [12], the Potency result was “inactive”. For the same compound, the outcome in assay [2], in [5] and in assay [16] was inactive. The Potency in assay [13] was 61.1 µM (active).

In the case of `CCCCNCCCC`, the Potency entry in assay [1], in assay [4], in assay [6], in assay [7], in assay [8] and in assay [9] was “inactive” each time. For the same compound, the Potency result in [11], in assay [12] and in [13] was “inactive” each time. Besides, the outcome in assay [2], in [5], in [10], in [15] and in [16] was inactive.
